# Data reported in the supplement of paper PMC10981050.
# “And” between values parts separate entries of the source, which are not always exact repeats. Identical values can stand only once. Counter-ions that a name gives are not always drawn.
# What was measured:
# Assay in all cases: cell viability relative to vehicle control; higher = less cytotoxic
# Details in all cases: 10 µM
# K562 = tested on: K562
# How it was run: (§1)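 CRISPR-edited mutant clones and isogenic wild-type clones from four leukaemia lines were screened against Selleck bioactive, kinase and epigenetic probe libraries, with identity-inconsistent compounds excluded. Each compound was acoustically dispensed at a single 10 µM dose into 384-well plates holding 2000 cells in 50 µL medium per well. After 48 h the supernatant was removed and CellTiter-Glo luminescence was read. Viability was expressed as percent of the on-plate vehicle control and analysed in Genedata Screener.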
# MARIMO = tested on: MARIMO
# How it was run: as §1
# MOLM14 = tested on: MOLM14
# How it was run: as §1
# OCI-AML2 = tested on: OCI-AML2
# How it was run: as §1
Structure (SMILES),cell viability (K562; SRSF2 genotype: SRSF2 P95H/wt),cell viability (K562; SRSF2 genotype: SRSF2 wt/wt),cell viability (MARIMO; SRSF2 genotype: SRSF2 P95H/wt),cell viability (MARIMO; SRSF2 genotype: SRSF2 wt/wt),cell viability (MOLM14; SRSF2 genotype: SRSF2 P95H/wt),cell viability (MOLM14; SRSF2 genotype: SRSF2 wt/wt),cell viability (OCI-AML2; SRSF2 genotype: P95H/wt),cell viability (OCI-AML2; SRSF2 genotype: wt/wt)
COc1ccc([C@@H]2OC[C@H]3[C@@H]2CO[C@@H]3c2ccc3c(c2)OCO3)cc1OC [Fargesin],87.8% and 91.3%,92.7%,84.8%,86%,97.2%,94.5%,88.6%,80.4%
CC(=O)Nc1cccc2c1c(Sc1ccc(Cl)cc1)c(C)n2CC(=O)O,108% and 110%,100%,108%,112%,105%,106%,101%,108%
COc1cc(C[C@H](C)[C@H](C)Cc2ccc3c(c2)OCO3)ccc1O [Anwuligan],88.8% and 87%,87.9%,87%,94.9%,88.3%,83.1%,76.8%,83.5%
O=C(O)c1ccc(O)c(O)c1 [Protocatechuic acid],101% and 97.7%,93.3%,93.1%,96.1%,96.8%,103%,98.4%,104%
CN(CCNCc1cn(Cc2ccc(Cl)cc2)nn1)CCNc1ccnc2cc(Cl)ccc12,2.31% and 5.3%,6.48%,28.8%,34.4%,2.79%,0.55%,0.39%,0.68%
COc1cc(O)c2c(c1)oc(=O)c1c3cc(O)c(O)cc3oc21 [Wedelolactone],84.6% and 90.9%,76.1%,87.2%,102%,61.3%,67.2%,68.3%,82.1%
COc1ccc(C(=O)CC(=O)c2ccc(C(C)(C)C)cc2)cc1 [Avobenzone (Parsol 1789)],87.3% and 92.5%,91.8%,77.2%,92.6%,87.6%,98.9%,61.2%,76.8%
COC(=O)C1=CO[C@@H](O[C@@H]2O[C@H](CO)[C@@H](O)[C@H](O)[C@H]2O)[C@H]2[C@@H]1C(=O)C[C@@H]2C [Verbenalin],104% and 98.5%,104%,99.9%,100%,110%,103%,98.4%,100%
CCCN1CCCC[C@H]1C(=O)Nc1c(C)cccc1C [Ropivacaine HCl],91% and 94.8%,94.2%,99.7%,89%,95%,95.4%,98%,95.6%
C[C@@H]1COCCN1c1cc(C2([S@](C)(=N)=O)CC2)nc(-c2cc[nH]c3nccc2-3)n1,15.9% and 23.3%,15.3%,19.2%,20.1%,11.1%,5.99%,10.6%,12%
CC(C)CCN1c2nc(Nc3cc(F)c(O)c(F)c3)ncc2N(C)C(=O)C1C (stereo not drawn),49.8% and 63.1%,64.1%,33.9%,35.3%,11.4%,4.4%,16.2%,20.7%
